From PubChem BioAssay (NCATS)
“And” between values parts separate entries of the source, which are not always exact repeats. Identical values can stand only once. Results filed as inconclusive are left out. The source made the active and inactive calls. Calls come from the whole dose curve; as a rule, active = well fitted curve in the direction sought with a large enough effect; inconclusive = small, poorly fitted or top-dose-only effect, or another doubt; inactive = no such curve, though single readings can be large; an effect the other way counts as inactive or inconclusive.

Experiments:
OV90 = assay: Primary qHTS to identify gynecologic anti-cancer compounds using libraries of approved drugs and bioactive compounds (AID 1345084); conditions: Gynecologic cancer cell panel viability, ATPlite luminescence, 48 h; series mostly up to 57.5 µM; note: nearly all actives have a fitted effect of over 55% in size
Summary of the method: (§1)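 48 h compound exposure at 37 C, 5% CO2; five-point qHTS. ATPlite luminescence readout of cell ATP.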

PA-1 = assay: as above; conditions: Gynecologic cancer cell panel viability, ATPlite luminescence, 48 h; series mostly up to 57.5 µM
Summary of the method: as §1

SKOV3 = assay: as above; conditions: Gynecologic cancer cell panel viability, ATPlite luminescence, 48 h; series mostly up to 57.5 µM
Summary of the method: as §1

Tov-21-G = assay: as above; conditions: Gynecologic cancer cell panel viability, ATPlite luminescence, 48 h; series mostly up to 57.5 µM
Summary of the method: as §1

Tov112D = assay: as above; conditions: Gynecologic cancer cell panel viability, ATPlite luminescence, 48 h; series mostly up to 57.5 µM
Summary of the method: as §1

[1] = Drug repurposing screens with cells derived from glioblastoma tumor samples (AID 1345199); conditions: GBM patient neurospheres viability, ATP luminescence, 48 h; note: nearly all actives have a fitted effect of over 40% in size
Summary of the method: (§2)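 Four patient lines of CD133+ GBM neurospheres were screened at several concentrations; hits were retested in those lines plus three slower-growing GBM lines, using 48-hour treatment and ATP-based viability.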

astro = assay: as above; conditions: viability, ATP luminescence, 48 h; series mostly up to 45.9 µM
Summary of the method: as §2

[2] = at 45.9 µM (top of the series), tumour line B
[3] = at 45.9 µM (top of the series), tumour line D
[4] = at 46 µM (top of the series), tumour line A
[5] = at 46.1 µM (top of the series), tumour line C
% is set by controls: 0 for no effect and ±100 for the full control effect.

CC(C)=CCc1ccc(Oc2c(O)cc(C)cc2CO)c(C(=O)O)c1O
inactive: Potency (OV90) | Potency (PA-1) | Potency (SKOV3) | Potency (Tov-21-G) | Potency (Tov112D)

CC(=O)c1c(O)cc2c(c1C)C(=O)CC(O)C2 (centres undefined)
inactive: Potency (OV90) | Potency (PA-1) | Potency (SKOV3) | Potency (Tov-21-G) | Potency (Tov112D)

O=C(O)c1cc(O[C@@H]2O[C@H](CO[C@@H]3OC[C@@H](O)[C@H](O)[C@H]3O)[C@@H](O)[C@H](O)[C@H]2O)c2ccccc2c1O
inactive: Potency (OV90) | Potency (PA-1) | Potency (SKOV3) | Potency (Tov-21-G) | Potency (Tov112D)

C=C1CCC[C@]2(C)C[C@]3(O)OC(=O)C(C)=C3C[C@@H]12
inactive: Potency (OV90) | Potency (PA-1) | Potency (SKOV3) | Potency (Tov-21-G) | Potency (Tov112D)

CC(=O)NC(C(=O)OC1CCC(C)(C)C2CC=C3C(=O)OCC3(O)C12C)C(C)C (centres undefined)
inactive: Potency (OV90) | Potency (PA-1) | Potency (SKOV3) | Potency (Tov-21-G) | Potency (Tov112D)

COC(=O)c1ccc(O[C@@H]2O[C@H](CO)[C@@H](O)[C@H](O)[C@H]2O)c(OC)c1
inactive: Potency (OV90) | Potency (PA-1) | Potency (SKOV3) | Potency (Tov-21-G) | Potency (Tov112D)

CC(=O)OC1C=C(C(=O)O)C2(CO)CCC(C)C(C)(CCc3ccoc3)C2C1 (centres undefined)
inactive: Potency (OV90) | Potency (PA-1) | Potency (SKOV3) | Potency (Tov-21-G) | Potency (Tov112D)

C=CC(C)(O)CO[C@@H]1O[C@H](CO)[C@@H](O)[C@H](O)[C@H]1O (some centres undefined)
inactive: Potency (OV90) | Potency (PA-1) | Potency (SKOV3) | Potency (Tov-21-G) | Potency (Tov112D)

CC1CCC2C(C)(C)CC(C)(CO)C2(O)C1C(=O)O (centres undefined)
inactive: Potency (OV90) | Potency (PA-1) | Potency (SKOV3) | Potency (Tov-21-G) | Potency (Tov112D)

COc1c(C)c(OCC=C(C)C)cc2c1C(=O)NC2=O
inactive: Potency (OV90) | Potency (PA-1) | Potency (SKOV3) | Potency (Tov-21-G) | Potency (Tov112D)

COc1ccc(C)c2sc(NC(=O)c3ccncc3)nc12
inactive: Potency (OV90) | Potency (PA-1) | Potency (SKOV3) | Potency (Tov-21-G) | Potency (Tov112D)

CC(=O)Oc1cc2c(s1)CCN([C@H](C(=O)C1CC1)c1ccccc1F)C2
inactive: Potency (OV90) | Potency (PA-1) | Potency (SKOV3) | Potency (Tov-21-G) | Potency (Tov112D)

O=c1ccn([C@@H]2O[C@H](CO)[C@@H](O)[C@H]2O)c(=O)[nH]1
inactive: Potency (OV90) | Potency (PA-1) | Potency (SKOV3) | Potency (Tov-21-G) | Potency (Tov112D)

CC1=C2CC3OC3(C)CCC3OC3(C)CC2OC1=O (centres undefined)
inactive: Potency (OV90) | Potency (PA-1) | Potency (SKOV3) | Potency (Tov-21-G) | Potency (Tov112D)

C[C@@H]1C[C@H]2[C@@H]3CCC4=CC(=O)C=C[C@]4(C)[C@@]3(F)[C@@H](O)C[C@]2(C)[C@@]1(O)C(=O)COP(=O)(O)O
inactive: Potency (OV90) | Potency (PA-1) | Potency (SKOV3) | Potency (Tov-21-G) | Potency (Tov112D) | activity, negative = cell killing [1, 2] -3.61% | activity, negative = cell killing [1, 3] 1.29% | activity, negative = cell killing [1, 4] -0.902% | activity, negative = cell killing [1, 5] -0.678%

COc1ccccc1-n1c(SCC(=O)Nc2nc3ccc(C)cc3s2)nc2c(c1=O)SCC2
inactive: Potency (OV90) | Potency (PA-1) | Potency (SKOV3) | Potency (Tov-21-G) | Potency (Tov112D)

C=C1CCC2[C@@](C)(C=O)CCC[C@]2(C)[C@H]1CC/C(C)=C/CO (some centres undefined)
inactive: Potency (OV90) | Potency (PA-1) | Potency (SKOV3) | Potency (Tov-21-G) | Potency (Tov112D)

CN1Cc2c(N)cccc2C(c2ccccc2)C1 (centres undefined)
inactive: Potency (OV90) | Potency (PA-1) | Potency (SKOV3) | Potency (Tov-21-G) | Potency (Tov112D) | activity, negative = cell killing [1, 2] -10.9% | activity, negative = cell killing [1, 3] -22.4% | activity, negative = cell killing [1, 4] -25.6% | activity, negative = cell killing [1, 5] -16.4% | Potency (astro)

COC1=CC(=O)O[C@@H](CCc2ccccc2)[C@@H]1O
inactive: Potency (OV90) | Potency (PA-1) | Potency (SKOV3) | Potency (Tov-21-G) | Potency (Tov112D)

CC(=O)OC(C)OC(=O)C(C)c1ccc(-c2ccccc2)c(F)c1 (centres undefined)
inactive: Potency (OV90) | Potency (PA-1) | Potency (SKOV3) | Potency (Tov-21-G) | Potency (Tov112D) | activity, negative = cell killing [1, 2] 13.2% and -1.22% | activity, negative = cell killing [1, 3] 13.1% and -23.3% | activity, negative = cell killing [1, 4] -17.1% | activity, negative = cell killing [1, 5] 1.46% and -25.4% | Potency (astro)

C=C(C)[C@@H](C)[C@H]1O[C@]23C[C@]4(CO2)C(CCC2[C@@]5(C)CC[C@H](O[C@@H]6OC[C@H](O)[C@H](O[C@@H]7O[C@H](CO)[C@@H](O)[C@H](O)[C@H]7O)[C@H]6O[C@@H]6O[C@@H](CO)[C@H](O)[C@H]6O)C(C)(C)C5CC[C@]24C)C3[C@@](C)(O)[C@@H]1OC(C)=O (some centres undefined)
inactive: activity change, negative = cytotoxicity (OV90) 2.63% [at 11.6 µM] | activity change, negative = cytotoxicity (PA-1) 20.8% [at 11.6 µM] | activity change, negative = cytotoxicity (SKOV3) 6.78% [at 11.6 µM] | activity change, negative = cytotoxicity (Tov-21-G) 0.172% [at 11.6 µM] | activity change, negative = cytotoxicity (Tov112D) 3.31% [at 11.6 µM]

CC(C)=CC/C=C(/C)[C@H]1CC[C@]2(C)[C@@H]1[C@H](O)CC1[C@@]3(C)CC[C@H](O)C(C)(C)[C@@H]3[C@@H](O[C@@H]3O[C@H](CO)[C@@H](O)[C@H](O)[C@H]3O[C@@H]3O[C@@H](C)[C@H](O)[C@@H](O)[C@H]3O)C[C@]12C (some centres undefined)
inactive: Potency (OV90) | Potency (PA-1) | Potency (SKOV3) | Potency (Tov-21-G) | Potency (Tov112D)
